Sensor-assay potency score (higher = more potent) data for 40 sequences are collected here from the OligoGym collection.
Further: reference of the scale not given here.

In one assay the target is PRODH2. Nature of the assay: pooled miR-30 sensor sort-seq; sequence = guide strand. To be noted: shRNA.
Sequence TTAAAATTGGAAACGCTGTAGT had a sensor-assay potency score (higher = more potent) of 0.00998.

AAAATTGGAAACGCTGTAGTGT showed a sensor-assay potency score (higher = more potent) of -0.189.

In turn, AATACATTTGAAAATACGGTTC came in with a sensor-assay potency score (higher = more potent) of -0.869.

Regarding TTGCTTCCTCTTAAAATTGGAA, the sensor-assay potency score (higher = more potent) was -1.06.

In turn, TTGAAAATACGGTTCTCACGTT gave a sensor-assay potency score (higher = more potent) of -0.536.

Sequence TAGTGTTATTGAATACATTTGA gave a sensor-assay potency score (higher = more potent) of -0.549.

Regarding TAACAGGTCCGGAGCATCCTGG, the sensor-assay potency score (higher = more potent) was -1.03.

The target in the next assay is PROM2. Described as above. To be noted: shRNA.
Turning to TTCTCCTCCTGGACCATGCTGG, the sensor-assay potency score (higher = more potent) is -0.874.

In turn, TATTTGGAGGTCTTGACGGCAA returned a sensor-assay potency score (higher = more potent) of -0.214.

The sequence TTGGCTAGGACATCTGAGGTCT yielded a sensor-assay potency score (higher = more potent) of 0.382.

With TCACACAGGATCACACGGCTGT, the sensor-assay potency score (higher = more potent) came to 0.353.

As to TTCAGCTCTTGCACCACGCTGG, the sensor-assay potency score (higher = more potent) is -0.154.

For TGTAGGTCTCGTATCTCTGCAC, the sensor-assay potency score (higher = more potent) is -0.146.

For the sequence TTGGGGGACATCAGAGACCAGG, the sensor-assay potency score (higher = more potent) was -1.48.

With TAGCTTGTTGGTATACTGGTTG, the sensor-assay potency score (higher = more potent) was -0.045.

Turning to TTGTGCTCTGTCTTCACTCGTC, the sensor-assay potency score (higher = more potent) amounted to 0.345.

In turn, TAGGACATCTGAGGTCTCCAGC had a sensor-assay potency score (higher = more potent) of -0.69.

In the case of TTGAGCTGCAGGACTGTCCAGA, the sensor-assay potency score (higher = more potent) was -0.114.

TTGACGGCAAAGATGATGCTGG displayed a sensor-assay potency score (higher = more potent) of -0.136.

In the next assay the target is PRPS1. The description is as above. To be noted: shRNA.
Consider TAAATTGTCATTGATTTCGCCA, for which the sensor-assay potency score (higher = more potent) was -0.0544.

TTATCTTTCTTATCCTGCCGGG returned a sensor-assay potency score (higher = more potent) of 0.175.

TTGGTGACTACTACTGCCTCAA displayed a sensor-assay potency score (higher = more potent) of -0.00628.

On to TTGTCATTGATTTCGCCACAAC, for which the sensor-assay potency score (higher = more potent) was -1.49.

TACACTTTCACCAATTTCCACA had a sensor-assay potency score (higher = more potent) of -0.758.

TCACTCTCTTAGCTCCACCAGC showed a sensor-assay potency score (higher = more potent) of -0.945.

Take TATCTTTCTTATCCTGCCGGGC: the sensor-assay potency score (higher = more potent) was -0.757.

As to TTTGCAACAAGCTTGGCTGAGA, the sensor-assay potency score (higher = more potent) is -0.163.

TCAGGTGAGACAATAGTGCAGT gave a sensor-assay potency score (higher = more potent) of 0.663.

TAATATGATCTGCACCTGCTAC: the sensor-assay potency score (higher = more potent) was -0.935.

TGATAATATGATCTGCACCTGC: the sensor-assay potency score (higher = more potent) is -0.404.

Sequence TATTGGTGACTACTACTGCCTC returned a sensor-assay potency score (higher = more potent) of -1.03.

Another assay addresses PRPS2. The description is as above. The settings on record: shRNA.
For TTCTGGAAATAGCTGGTCCAGA, the sensor-assay potency score (higher = more potent) is -1.31.

The sequence TTCATTTTGTCCTCTTGCGGAA showed a sensor-assay potency score (higher = more potent) of -0.733.

The sequence TATTTATTCTGGAAATAGCTGG returned a sensor-assay potency score (higher = more potent) of -0.496.

Turning to TGTCCTTTTTATCTTGTCGGGC, the sensor-assay potency score (higher = more potent) is -0.556.

The sequence ATGACCTGAATCTTGGTGCAGT showed a sensor-assay potency score (higher = more potent) of -0.901.

As for TATACTTGAAAGTTGTCGCCTC, the sensor-assay potency score (higher = more potent) was found to be 0.742.

Turning to TTTCATTTTGTCCTCTTGCGGA, the sensor-assay potency score (higher = more potent) was -0.379.

Sequence TGGTTGCTGAACTTCTTCGTGA gave a sensor-assay potency score (higher = more potent) of -1.01.

Sequence TTAGCATATACAAAGATCTGAT showed a sensor-assay potency score (higher = more potent) of -0.612.
